# High-throughput results (PubChem BioAssay)
# Compounds with a hit are over-represented: about 3.6% of the library has one in this group of screens.
# Pf apPOL block – Pf-apPOL inhibitors, biochemical, fluorescence; AID 1794808, 2022; inhibition, % at 10 µM; 210,000 tested, 0.25% active; Recombinant Pf-apPOL, molecular beacon fluorescence, 1.5 h; Plasmodium falciparum apicoplast DNA polymerase (apPOL)
# mHTT-CaM PPI inh – mutant huntingtin-calmodulin interaction inhibitors – biochemical, AlphaScreen, primary screen | 190,000 tested, 3.6% active | AlphaScreen His-mHTT/GST-CaM binding, luminescence | AID 1671202, 2021 | inhibition, % at 15 µM | P42858;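 note: 0% = both proteins with DMSO and 100% = one protein alone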
# Numbers without * were called inactive; i = inactive; . = no result given; ! = not active in a repeat. Cut-off read from the data, not from the text of the source: active = inhibition above about 50%; inactive = the rest.
SMILES,Pf apPOL block,mHTT-CaM PPI inh
CC(=O)c1ccc(NC(=O)c2cc3c(n2C)CCN(Cc2ccccc2)C3)cc1,-2,22
O=C(CSc1nccn1-c1cccc(Cl)c1)Nc1cccc(C(F)(F)F)c1,-2,61*
Cc1ccc(O)c(NC(=O)Cn2nc([N+](=O)[O-])c(Br)c2C)c1,-1,10
COc1cc(-c2ccc(/C=C(\C#N)c3nc4ccc(C)cc4[nH]3)o2)c(OC)cc1Cl,-20,35
C=C(C)Cn1c(C(=O)NCC2CCCO2)cc2sc(C)cc21 (configuration not stated),-13,8
Cc1ccc(C2CC(c3ccc(F)cc3)n3nnnc3N2)cc1 (configuration not stated),7,0
Cc1nn(-c2ccccc2Br)c2c1C(=O)CC(C)(C)C2,-1,1
CC(=O)N1CCc2[nH]c3ccc(C(=O)NCCc4ccc(F)cc4)cc3c2C1,-8,52*
O=C(C1CC(=O)N(c2ccc(F)cc2)C1)N1CCOCC1 (configuration not stated),-8,-4
COc1ccc(OC)c(NC(=O)c2c(NCc3ccncc3)sc3c2CCC3)c1,-15,88*
Cc1nc2c(C(=O)NC3CC3)cnn2c(C)c1Cc1cccc(Br)c1,-4,92*
Cc1ccc(NC(=O)C2CCc3sc(C(=O)N(C)C)cc3C2)cc1 (configuration not stated),-2,3
COc1ccc(OC)c(NC(=O)c2c(NC(=O)CNCc3ccccc3)sc3c2CCC3)c1,-1,-3
O=C(Nc1nc(-c2cc(Cl)ccc2Cl)cs1)c1ccc(N2C(=O)CCC2=O)cc1,0,-6
CCC(=O)N1c2ccccc2NC2=C(C(=O)CC(C)(C)C2)C1CC1CC=C(C)C1(C)C (configuration not stated),-1,59*
Cc1c(C(=O)O)oc2ccc(S(=O)(=O)N3CC(C)CC(C)C3)cc12 (configuration not stated),-2,1
O=c1c2c(ncn2Cc2ccccc2)n(-c2cccc(F)c2)c(=O)n1C1CC1,-2,6
O=C(CCc1ccccc1)N1CCc2c(nc3cc(-c4ccccc4)[nH]n3c2=O)C1,8,72*
COc1cccc(C2=NC(C)(C)NC(c3ccccc3O)C2)c1 (configuration not stated),-3,65*
Cc1ccc(NC(=O)NCC2CCN(C3CCCC3)CC2)cc1C,-9,-12
COC1N(c2ccccc2)N=C(c2ccccc2)N1c1ccccc1 (configuration not stated),.,13
CCN(CC)S(=O)(=O)c1ccc(C(=O)Nc2nnc(-c3ccc(OC)cc3)o2)cc1,-7,6
COc1ccc2c(c1)C(C)=CC(C)(C)N2,-4,94*!
O=C1c2ccccc2-c2onc3c(Cl)cc(O)c1c23,-1,53*
COc1cccc(Nc2ccc(-c3ccccc3)nn2)c1,-6,.
SMILES,Pf apPOL block,mHTT-CaM PPI inh
COc1cc(Br)c(/C=C/c2ccc3cccc(O)c3n2)cc1OC,-5,35
CC(O)CNc1c([N+](=O)[O-])c(=O)n(C)c2ccccc12 (configuration not stated),70*,-1
NC(=O)CN(Cc1ccc(Br)cc1)S(=O)(=O)c1ccccc1,-10,-2
COc1cc(C(Nc2cc(C)ccn2)c2ccc3ccc(C)nc3c2O)cc(OC)c1OC (configuration not stated),2,89*
Cc1ccccc1Nc1nccc(C2CCCN(C(=O)Cc3cccs3)C2)n1 (configuration not stated),-3,10
Cc1ccc(-c2n[nH]c3c2CN(C(=O)NCc2ccco2)CC3)cc1,-1,64*
CC(=O)C1=C(O)C(=O)N(c2ccccn2)C1c1ccc(F)cc1 (configuration not stated),-5,8
Cc1ccc(-c2nnc(CCC(=O)N3CCCC3)c(=O)[nH]2)cc1,-5,7
CCOC(=O)Cc1csc(NC(=O)c2nccnc2C(=O)O)n1,0,.
CC1=NN(c2ccc(Cl)cc2Cl)C(=O)/C1=C/c1ccc(F)cc1,-1,13
CCOc1cc(/C=C2\SC(=Nc3ccccc3)NC2=O)cc(Br)c1O,-52,86*
O=C(NCCn1ccc2ccccc21)C1(c2ccc(Cl)cc2)CCCC1,8,83*
CC(C)N(C)C(=O)c1ccccc1N1CCC(NC(=O)c2ccc(F)cc2)CC1,1,16
Cc1ccc(O)c(N=Cc2cc3c(cc2[N+](=O)[O-])OCO3)c1,-3,99*
O=C(c1c[nH]c2ccc(S(=O)(=O)Nc3ccccc3F)cc2c1=O)N1CCCCC1,-36,0
O=C(c1ccc(Cl)c(Cl)c1)N1CCN(c2ccc([N+](=O)[O-])c3cccnc23)CC1,1,8
O=C(Nc1cccc(-c2nc3ccccc3o2)c1)c1ccccc1I,-4,-4
COc1ccc(C(=S)NN)cc1,.,58*
O=S(=O)(Cc1ccc(F)cc1)NCC1(c2cccs2)CCCC1,2,-21
O=c1oc2c(-c3ccc([N+](=O)[O-])cc3)cc(O)cc2s1,2,9
CC(C)(C)CC(C)(C)N=C1Nc2ccc(Cl)cc2NC12C[C@H]1CCC(=O)N3CC[C@@H](C2)[C@@H]13 (some centres not stated),-3,95*
CCOC(=O)CC1(NC(=O)N2CCCCCC2c2cccs2)CCCCC1 (configuration not stated),0,-13
COCCn1cc2c3c(cccc31)CN(C(=O)Nc1cc(Cl)ccc1C)CC2,0,11
Cc1ccccc1NC(NC(=O)c1cc([N+](=O)[O-])cc([N+](=O)[O-])c1)C(Cl)(Cl)Cl (configuration not stated),-2,53*
CCC1CCCCN1C/C=C/c1ccc(N(C)C)cc1 (configuration not stated),-7,68*
SMILES,Pf apPOL block,mHTT-CaM PPI inh
Cc1ccc(N2CCN(C(=O)c3ccc(N4CCNC(c5ccccc5)C4)nc3)CC2)cc1 (configuration not stated),2,73*
Cc1ccc(C2CC(C(F)(F)F)n3nc(C(=O)N4CCN(c5ccccc5)CC4)cc3N2)cc1 (configuration not stated),-11,90*
CC1=NN(c2ccc(Cl)c(Cl)c2)C(=O)/C1=C/c1ccccc1,-3,15
NC(=O)C1CCN(CC(=O)N2N=C(c3ccc(F)cc3)CC2c2ccccc2)CC1 (configuration not stated),4,16
COc1ccc(NC(=O)N2CCc3c(c4ccccc4n3C)C2)cc1,-4,51*
O=C1Cc2ccccc2N1c1c(Cl)cccc1Cl,-4,4
Cc1nn(-c2ccc(C(=O)N3CCN(c4ccccc4)CC3)cc2)c2c1C(=O)CCC2,-2,23
CCOc1ccc(-c2csc(Nc3ccc(F)cc3)n2)cc1[N+](=O)[O-],0,91*
COc1ccc(C=C2Oc3cc(OCC=C(C)C)ccc3C2=O)c(OC)c1,-12,0
CCN(CC)CCC(c1ccc(N(C)C)cc1)c1c(OC)cc(OC)c2c(C)cc(=O)oc12 (configuration not stated),-1,94*
N#Cc1cccc(-c2cn3c(n2)N(C(=O)C2CCC2)CCC3)c1,-7,10
